Data published in ChEMBL document CHEMBL1961873, “Compounds: GSK PKIS; Assays: Nanosyn kinase panel” (2012).

Key:
[1] = biological target: High affinity nerve growth factor receptor (Homo sapiens) (UniProt P04629); conditions: at 1 µM;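 also: each value is the mean percent inhibition of TRKA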
[2] = biological target: BDNF/NT-3 growth factors receptor (Homo sapiens) (UniProt Q16620); conditions: at 0.1 µM
[3] = biological target: BDNF/NT-3 growth factors receptor (Homo sapiens) (UniProt Q16620); conditions: at 1 µM
[4] = biological target: NT-3 growth factor receptor (Homo sapiens) (UniProt Q16288); conditions: at 0.1 µM
[5] = biological target: NT-3 growth factor receptor (Homo sapiens) (UniProt Q16288); conditions: at 1 µM
[6] = biological target: T1, Tyrosine-protein kinase TXK (Homo sapiens) (UniProt P42681); conditions: at 0.1 µM
T1 sequence (whole entry): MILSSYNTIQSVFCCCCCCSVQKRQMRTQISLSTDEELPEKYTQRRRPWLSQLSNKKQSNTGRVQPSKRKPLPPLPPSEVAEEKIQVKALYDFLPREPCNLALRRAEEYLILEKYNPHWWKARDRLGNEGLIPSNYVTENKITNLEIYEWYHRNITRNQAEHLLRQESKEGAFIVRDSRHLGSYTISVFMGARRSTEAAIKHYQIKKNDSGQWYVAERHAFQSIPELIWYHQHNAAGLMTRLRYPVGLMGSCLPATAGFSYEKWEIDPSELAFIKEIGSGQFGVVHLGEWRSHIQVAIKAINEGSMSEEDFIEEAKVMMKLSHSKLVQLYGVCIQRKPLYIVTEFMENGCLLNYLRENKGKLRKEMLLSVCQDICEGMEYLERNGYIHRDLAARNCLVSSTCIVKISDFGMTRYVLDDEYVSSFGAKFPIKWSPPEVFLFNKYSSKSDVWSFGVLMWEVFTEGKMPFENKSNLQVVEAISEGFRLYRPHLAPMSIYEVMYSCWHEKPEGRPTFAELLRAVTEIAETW

[7] = biological target: T1, Tyrosine-protein kinase TXK (Homo sapiens); conditions: at 1 µM
[8] = biological target: Non-receptor tyrosine-protein kinase TYK2 (Homo sapiens) (UniProt P29597); conditions: at 0.1 µM;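 also: each value is a mean of the inhibition readings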
[9] = biological target: T2, Dual specificity protein kinase TTK (Homo sapiens) (UniProt P33981); conditions: at 1 µM;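 also: reported figures are mean TTK inhibition at 1 µM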
T2 sequence (whole entry): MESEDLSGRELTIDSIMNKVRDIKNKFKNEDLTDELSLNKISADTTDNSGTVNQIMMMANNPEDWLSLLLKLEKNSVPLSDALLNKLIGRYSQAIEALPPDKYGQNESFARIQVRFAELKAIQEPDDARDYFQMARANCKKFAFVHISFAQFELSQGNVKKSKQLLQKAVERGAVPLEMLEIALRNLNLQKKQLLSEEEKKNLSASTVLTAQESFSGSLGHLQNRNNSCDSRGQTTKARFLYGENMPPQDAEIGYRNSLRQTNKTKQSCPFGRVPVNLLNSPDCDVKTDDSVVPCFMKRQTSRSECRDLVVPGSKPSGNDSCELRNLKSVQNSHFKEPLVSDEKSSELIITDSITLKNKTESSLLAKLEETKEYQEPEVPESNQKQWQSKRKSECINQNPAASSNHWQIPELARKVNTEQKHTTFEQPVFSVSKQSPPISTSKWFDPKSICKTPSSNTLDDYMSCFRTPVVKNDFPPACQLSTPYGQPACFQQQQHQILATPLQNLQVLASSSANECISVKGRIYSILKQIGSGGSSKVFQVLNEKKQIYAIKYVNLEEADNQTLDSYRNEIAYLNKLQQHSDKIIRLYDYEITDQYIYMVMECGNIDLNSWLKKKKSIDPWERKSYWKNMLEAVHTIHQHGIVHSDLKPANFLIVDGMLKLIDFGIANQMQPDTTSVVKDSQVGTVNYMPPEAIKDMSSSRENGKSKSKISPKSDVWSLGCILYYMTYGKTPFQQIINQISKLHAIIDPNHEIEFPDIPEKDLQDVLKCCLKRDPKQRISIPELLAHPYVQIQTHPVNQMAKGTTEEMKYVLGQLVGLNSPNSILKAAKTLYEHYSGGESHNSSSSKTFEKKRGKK

[10] = biological target: T3, Aurora kinase A (Homo sapiens) (UniProt O14965); conditions: at 0.1 µM
T3 sequence (whole entry): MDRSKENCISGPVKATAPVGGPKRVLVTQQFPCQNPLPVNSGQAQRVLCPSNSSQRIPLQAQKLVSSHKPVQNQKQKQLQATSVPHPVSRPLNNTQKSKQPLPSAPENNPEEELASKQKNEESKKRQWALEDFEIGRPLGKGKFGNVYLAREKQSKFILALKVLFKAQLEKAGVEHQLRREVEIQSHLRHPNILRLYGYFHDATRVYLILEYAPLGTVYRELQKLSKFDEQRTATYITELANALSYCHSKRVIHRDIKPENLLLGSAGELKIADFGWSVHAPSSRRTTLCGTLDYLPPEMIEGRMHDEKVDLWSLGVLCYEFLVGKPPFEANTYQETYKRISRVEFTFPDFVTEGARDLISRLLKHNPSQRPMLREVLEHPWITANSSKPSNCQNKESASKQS

[11] = biological target: T3, Aurora kinase A (Homo sapiens); conditions: at 1 µM
[12] = biological target: Aurora kinase B (Homo sapiens) (UniProt Q96GD4); conditions: at 0.1 µM
[13] = biological target: Aurora kinase B (Homo sapiens) (UniProt Q96GD4); conditions: at 1 µM
[14] = biological target: T4, Aurora kinase C (Homo sapiens) (UniProt Q9UQB9); conditions: at 0.1 µM
T4 sequence (whole entry): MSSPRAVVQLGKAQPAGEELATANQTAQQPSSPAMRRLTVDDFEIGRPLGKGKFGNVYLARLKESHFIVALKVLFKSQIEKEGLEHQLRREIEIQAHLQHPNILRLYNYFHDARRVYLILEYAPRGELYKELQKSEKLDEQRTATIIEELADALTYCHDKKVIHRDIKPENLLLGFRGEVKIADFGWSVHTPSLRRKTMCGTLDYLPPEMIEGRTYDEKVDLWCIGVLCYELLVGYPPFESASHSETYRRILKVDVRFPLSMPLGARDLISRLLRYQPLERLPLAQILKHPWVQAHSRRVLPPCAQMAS

[15] = biological target: T4, Aurora kinase C (Homo sapiens); conditions: at 1 µM
[16] = biological target: Serine/threonine-protein kinase 10 (Homo sapiens) (UniProt O94804); conditions: at 0.1 µM
[17] = biological target: Serine/threonine-protein kinase 10 (Homo sapiens) (UniProt O94804); conditions: at 1 µM
[18] = biological target: T5, Mitogen-activated protein kinase kinase kinase kinase 2 (Homo sapiens) (UniProt Q12851); conditions: at 0.1 µM
T5 sequence (whole entry): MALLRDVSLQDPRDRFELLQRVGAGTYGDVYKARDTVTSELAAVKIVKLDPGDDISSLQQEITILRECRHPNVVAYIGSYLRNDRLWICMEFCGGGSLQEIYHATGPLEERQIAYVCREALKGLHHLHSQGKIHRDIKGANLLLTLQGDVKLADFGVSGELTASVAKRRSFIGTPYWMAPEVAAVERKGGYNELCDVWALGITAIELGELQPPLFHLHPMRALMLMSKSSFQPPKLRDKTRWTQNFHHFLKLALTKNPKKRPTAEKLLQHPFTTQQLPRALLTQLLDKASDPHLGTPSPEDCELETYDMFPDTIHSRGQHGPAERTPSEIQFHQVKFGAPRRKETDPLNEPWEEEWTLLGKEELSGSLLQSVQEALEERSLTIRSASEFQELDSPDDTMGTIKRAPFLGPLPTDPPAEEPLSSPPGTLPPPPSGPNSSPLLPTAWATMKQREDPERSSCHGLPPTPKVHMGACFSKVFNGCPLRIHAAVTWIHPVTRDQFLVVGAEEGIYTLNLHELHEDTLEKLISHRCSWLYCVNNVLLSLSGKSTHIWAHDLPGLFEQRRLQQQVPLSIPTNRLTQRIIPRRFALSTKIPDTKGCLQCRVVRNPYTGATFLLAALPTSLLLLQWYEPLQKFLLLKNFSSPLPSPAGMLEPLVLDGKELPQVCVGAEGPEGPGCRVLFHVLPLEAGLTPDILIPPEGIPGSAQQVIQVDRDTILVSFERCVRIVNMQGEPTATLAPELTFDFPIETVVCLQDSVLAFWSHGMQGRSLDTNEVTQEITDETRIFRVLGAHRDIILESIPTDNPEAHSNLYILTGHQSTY

[19] = biological target: T5, Mitogen-activated protein kinase kinase kinase kinase 2 (Homo sapiens); conditions: at 1 µM
[20] = biological target: Mitogen-activated protein kinase kinase kinase kinase 4 (Homo sapiens) (UniProt O95819); conditions: at 0.1 µM
Mitogen-activated protein kinase kinase kinase kinase 4 (Homo sapiens), sequence (O95819 2-1239 limits assumed): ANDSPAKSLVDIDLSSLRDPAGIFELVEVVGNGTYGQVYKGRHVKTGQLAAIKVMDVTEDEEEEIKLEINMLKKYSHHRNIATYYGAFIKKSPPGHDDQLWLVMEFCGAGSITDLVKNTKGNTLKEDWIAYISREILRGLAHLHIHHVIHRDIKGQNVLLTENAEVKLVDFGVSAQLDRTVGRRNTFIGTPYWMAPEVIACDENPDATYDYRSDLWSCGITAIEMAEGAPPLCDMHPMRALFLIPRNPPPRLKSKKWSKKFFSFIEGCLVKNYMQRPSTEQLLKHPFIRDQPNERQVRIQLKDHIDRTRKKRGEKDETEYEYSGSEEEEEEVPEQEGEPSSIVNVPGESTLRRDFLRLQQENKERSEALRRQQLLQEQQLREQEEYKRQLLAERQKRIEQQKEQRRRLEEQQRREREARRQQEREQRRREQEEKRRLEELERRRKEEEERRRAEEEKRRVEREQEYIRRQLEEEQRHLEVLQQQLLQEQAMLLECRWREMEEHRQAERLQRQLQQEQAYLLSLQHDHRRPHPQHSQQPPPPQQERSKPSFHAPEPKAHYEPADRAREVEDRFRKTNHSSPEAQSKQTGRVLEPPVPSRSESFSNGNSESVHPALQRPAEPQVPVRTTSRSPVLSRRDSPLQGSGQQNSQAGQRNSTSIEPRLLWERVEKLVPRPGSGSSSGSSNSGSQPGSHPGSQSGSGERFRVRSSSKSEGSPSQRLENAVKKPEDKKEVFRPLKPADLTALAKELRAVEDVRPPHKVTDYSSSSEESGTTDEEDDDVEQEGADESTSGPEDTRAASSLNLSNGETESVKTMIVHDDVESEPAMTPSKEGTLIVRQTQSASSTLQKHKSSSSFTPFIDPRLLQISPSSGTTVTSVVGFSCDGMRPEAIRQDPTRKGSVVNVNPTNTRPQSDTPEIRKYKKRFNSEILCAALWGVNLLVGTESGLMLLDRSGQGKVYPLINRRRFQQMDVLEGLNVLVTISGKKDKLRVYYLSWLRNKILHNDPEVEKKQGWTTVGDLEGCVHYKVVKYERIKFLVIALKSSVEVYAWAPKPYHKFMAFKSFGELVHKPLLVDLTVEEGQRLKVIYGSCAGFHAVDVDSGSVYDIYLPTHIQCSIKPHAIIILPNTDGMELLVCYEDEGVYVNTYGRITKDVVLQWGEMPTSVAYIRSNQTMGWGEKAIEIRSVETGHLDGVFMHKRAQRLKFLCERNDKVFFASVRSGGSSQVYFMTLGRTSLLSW

High affinity nerve growth factor receptor (Homo sapiens), sequence (P04629 33-796 limits assumed): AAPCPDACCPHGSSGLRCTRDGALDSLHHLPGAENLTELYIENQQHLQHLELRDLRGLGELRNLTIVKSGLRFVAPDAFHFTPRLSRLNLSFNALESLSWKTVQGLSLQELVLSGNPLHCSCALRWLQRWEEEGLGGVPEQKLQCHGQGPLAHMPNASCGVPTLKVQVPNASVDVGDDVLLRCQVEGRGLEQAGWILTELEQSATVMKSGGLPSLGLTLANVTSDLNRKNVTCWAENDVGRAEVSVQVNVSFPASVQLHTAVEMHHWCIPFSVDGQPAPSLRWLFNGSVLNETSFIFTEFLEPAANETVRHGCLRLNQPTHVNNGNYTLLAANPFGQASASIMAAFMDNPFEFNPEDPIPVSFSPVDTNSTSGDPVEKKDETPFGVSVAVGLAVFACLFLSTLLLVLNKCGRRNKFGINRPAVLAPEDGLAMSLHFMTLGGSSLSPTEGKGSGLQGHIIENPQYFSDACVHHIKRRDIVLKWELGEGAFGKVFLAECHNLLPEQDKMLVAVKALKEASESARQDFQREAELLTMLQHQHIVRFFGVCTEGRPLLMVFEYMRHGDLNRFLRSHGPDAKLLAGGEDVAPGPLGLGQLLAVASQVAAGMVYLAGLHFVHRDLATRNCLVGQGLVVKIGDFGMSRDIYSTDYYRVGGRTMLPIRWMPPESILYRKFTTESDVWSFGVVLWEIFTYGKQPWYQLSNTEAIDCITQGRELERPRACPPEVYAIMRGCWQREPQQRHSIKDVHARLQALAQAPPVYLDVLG
Non-receptor tyrosine-protein kinase TYK2 (Homo sapiens), sequence (P29597 whole entry): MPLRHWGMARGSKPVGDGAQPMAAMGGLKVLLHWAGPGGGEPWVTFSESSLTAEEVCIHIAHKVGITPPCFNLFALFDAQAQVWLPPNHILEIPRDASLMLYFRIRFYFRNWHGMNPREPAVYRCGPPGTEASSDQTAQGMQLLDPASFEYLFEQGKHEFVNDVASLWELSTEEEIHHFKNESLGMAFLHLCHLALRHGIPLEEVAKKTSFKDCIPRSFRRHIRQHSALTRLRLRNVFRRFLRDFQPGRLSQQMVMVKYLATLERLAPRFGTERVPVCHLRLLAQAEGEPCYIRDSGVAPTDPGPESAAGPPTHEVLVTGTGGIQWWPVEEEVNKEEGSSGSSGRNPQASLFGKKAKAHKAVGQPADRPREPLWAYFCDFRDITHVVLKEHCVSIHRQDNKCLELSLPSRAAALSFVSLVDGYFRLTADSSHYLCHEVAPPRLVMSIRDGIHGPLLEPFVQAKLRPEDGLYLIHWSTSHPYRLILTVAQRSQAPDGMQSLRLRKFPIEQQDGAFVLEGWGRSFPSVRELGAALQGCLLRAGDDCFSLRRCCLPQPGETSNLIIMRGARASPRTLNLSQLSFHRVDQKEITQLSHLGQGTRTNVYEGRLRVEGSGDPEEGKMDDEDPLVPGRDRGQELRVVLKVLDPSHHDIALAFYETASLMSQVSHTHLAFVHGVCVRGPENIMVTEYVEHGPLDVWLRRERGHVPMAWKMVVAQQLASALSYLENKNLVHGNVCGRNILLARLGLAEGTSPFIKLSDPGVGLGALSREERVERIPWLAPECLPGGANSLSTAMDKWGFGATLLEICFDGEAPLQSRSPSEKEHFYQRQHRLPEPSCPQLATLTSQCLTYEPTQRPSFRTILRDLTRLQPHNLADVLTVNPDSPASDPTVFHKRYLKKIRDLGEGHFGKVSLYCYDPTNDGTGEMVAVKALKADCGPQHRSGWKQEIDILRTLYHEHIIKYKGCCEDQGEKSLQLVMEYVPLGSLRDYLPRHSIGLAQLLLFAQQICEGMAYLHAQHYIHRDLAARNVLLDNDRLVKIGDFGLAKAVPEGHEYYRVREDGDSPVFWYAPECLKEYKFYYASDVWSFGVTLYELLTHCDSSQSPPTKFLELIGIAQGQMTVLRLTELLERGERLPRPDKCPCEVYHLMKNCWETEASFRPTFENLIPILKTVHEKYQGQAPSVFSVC
NT-3 growth factor receptor (Homo sapiens), sequence (Q16288 32-839 limits assumed): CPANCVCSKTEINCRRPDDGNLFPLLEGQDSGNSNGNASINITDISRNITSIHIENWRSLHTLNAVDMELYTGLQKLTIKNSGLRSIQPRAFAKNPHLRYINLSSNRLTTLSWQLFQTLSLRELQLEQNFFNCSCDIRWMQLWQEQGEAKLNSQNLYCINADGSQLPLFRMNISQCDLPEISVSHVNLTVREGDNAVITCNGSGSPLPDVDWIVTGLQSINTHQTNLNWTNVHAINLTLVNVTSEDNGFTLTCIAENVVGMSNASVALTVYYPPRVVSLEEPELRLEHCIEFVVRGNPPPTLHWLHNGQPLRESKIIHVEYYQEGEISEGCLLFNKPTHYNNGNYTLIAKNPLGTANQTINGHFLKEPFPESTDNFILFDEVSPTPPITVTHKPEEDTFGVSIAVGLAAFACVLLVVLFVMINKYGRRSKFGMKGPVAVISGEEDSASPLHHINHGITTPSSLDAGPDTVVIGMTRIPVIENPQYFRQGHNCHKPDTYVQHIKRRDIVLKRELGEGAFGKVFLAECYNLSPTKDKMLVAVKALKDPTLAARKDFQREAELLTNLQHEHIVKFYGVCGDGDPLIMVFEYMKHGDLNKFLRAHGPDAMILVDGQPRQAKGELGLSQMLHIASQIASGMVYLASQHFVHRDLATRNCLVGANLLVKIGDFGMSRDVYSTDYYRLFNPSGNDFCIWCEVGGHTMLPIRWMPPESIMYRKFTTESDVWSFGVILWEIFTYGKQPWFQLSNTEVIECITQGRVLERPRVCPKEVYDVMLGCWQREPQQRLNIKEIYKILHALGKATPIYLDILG
Serine/threonine-protein kinase 10 (Homo sapiens), sequence (O94804 whole entry, looked up): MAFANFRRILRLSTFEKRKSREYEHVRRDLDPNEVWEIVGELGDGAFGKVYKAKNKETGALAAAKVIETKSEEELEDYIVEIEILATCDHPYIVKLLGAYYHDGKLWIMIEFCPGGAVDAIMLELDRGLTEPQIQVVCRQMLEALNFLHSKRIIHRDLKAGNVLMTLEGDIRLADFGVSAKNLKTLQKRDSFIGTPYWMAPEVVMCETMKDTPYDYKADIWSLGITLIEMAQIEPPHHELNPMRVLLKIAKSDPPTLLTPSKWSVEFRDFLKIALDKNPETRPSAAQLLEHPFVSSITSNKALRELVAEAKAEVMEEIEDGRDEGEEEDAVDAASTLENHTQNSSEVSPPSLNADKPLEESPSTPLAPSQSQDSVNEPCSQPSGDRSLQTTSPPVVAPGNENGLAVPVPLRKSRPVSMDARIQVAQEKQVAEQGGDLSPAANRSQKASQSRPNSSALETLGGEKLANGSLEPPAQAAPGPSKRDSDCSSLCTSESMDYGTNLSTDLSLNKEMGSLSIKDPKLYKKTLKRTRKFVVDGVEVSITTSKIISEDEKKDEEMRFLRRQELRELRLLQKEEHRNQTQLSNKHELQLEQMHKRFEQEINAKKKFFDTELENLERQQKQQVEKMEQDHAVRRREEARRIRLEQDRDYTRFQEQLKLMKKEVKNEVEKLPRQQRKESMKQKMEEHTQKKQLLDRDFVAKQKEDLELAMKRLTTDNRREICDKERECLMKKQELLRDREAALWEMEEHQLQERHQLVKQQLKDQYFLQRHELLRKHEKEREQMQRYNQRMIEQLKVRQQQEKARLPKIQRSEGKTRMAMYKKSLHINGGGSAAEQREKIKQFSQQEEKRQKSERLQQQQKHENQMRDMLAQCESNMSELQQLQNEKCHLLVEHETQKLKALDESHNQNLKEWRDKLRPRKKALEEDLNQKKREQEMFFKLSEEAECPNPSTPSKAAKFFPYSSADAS

Structure (SMILES)	inhibition [1] [%]	inhibition [2] [%]	inhibition [3] [%]	inhibition [4] [%]	inhibition [5] [%]	inhibition [6] [%]	inhibition [7] [%]	inhibition [8] [%]	inhibition [9] [%]	inhibition [10] [%]	inhibition [11] [%]	inhibition [12] [%]	inhibition [13] [%]	inhibition [14] [%]	inhibition [15] [%]	inhibition [16] [%]	inhibition [17] [%]	inhibition [18] [%]	inhibition [19] [%]	inhibition [20] [%]
COC(=O)c1cncc(/C=C/c2c(C)cc(O)cc2C)c1	0.47	2.4	4.35	2	6.12	4.44	22.5	-4.1	1.18	2.33	8.18	2.38	9.6	2.3	-1.31	5.36	26.2	0.34	4.75	3.73
NS(=O)(=O)c1ccc(NC=C2C(=O)Nc3ccc4ncsc4c32)cc1	68.8	31.8	80.2	35.6	84.6	4.55	17.2	11	75.5	34.6	90.4	29.9	69.6	28.4	92.2	6.33	26.9	27.2	66.5	69.4
CN(C)C(=O)O[C@@H]1CN[C@@H](C#Cc2cc3ncnc(Nc4ccc(OCc5cccc(F)c5)c(Cl)c4)c3s2)C1	-4.24	-0.65	-0.85	2.82	0.46	2.85	5.35	1.84	4.98	1.79	8.44	2.09	5.86	0.89	14	1.67	6.26	0.47	2.35	2.96
CN(c1ccc(NC(=O)Nc2ccc(OC(F)(F)F)cc2)cc1)c1ccnc(Nc2cccc(S(N)(=O)=O)c2)n1	90.5	34.7	82.6	30.1	87.1	-0.18	8.63	-1.91	6.4	7.93	76.8	63.9	79	30.7	96.5	26	70.4	18.4	69.5	24.4
C[C@@H](Oc1cc(-n2cnc3ccc(OCC4CCN(C)CC4)cc32)sc1C(N)=O)c1ccccc1C(F)(F)F	0.72	-0.51	1.01	-0.61	0.64	-1.27	1.35	2.67	1.44	-0.53	-0.47	-2.46	2.14	-1.94	0.8	64.5	90.5	1.86	12.1	-0.3
Cc1ccc(NC(=O)CC2CC2)cc1-c1ccc(C(=O)NCC2CC2)cc1	1.04	1.14	3.38	2.32	4.16	3.64	5.85	-4.51	7.66	4.04	8.68	0.07	6.1	1.19	-2.19	3.11	8.8	0.05	3.42	2.06
Cc1ccc2c(-c3ccnc(Nc4ccc5c(c4)OCCO5)n3)c(-c3ccc(C(F)(F)F)cc3)nn2n1	-4.22	-1.22	0.09	3.63	-0.97	-1.11	2.6	-0.28	4.26	3.93	0.25	-0.46	-2.36	0.45	1.78	3.03	5.81	1.07	2.41	0.41
CCCN1CCCC(c2ccc(Nc3nc(Nc4cc(F)ccc4C(N)=O)c4cc[nH]c4n3)c(OC)c2)C1 (centres undefined)	5.65	4.46	6.11	3.36	5.51	3.48	6.47	-2.19	79.6	1.81	7.44	-0.78	3.45	-0.09	5.81	7.27	24.8	9.87	48.9	38.3
COc1cc(Nc2nccc(-c3cnn4ncccc34)n2)cc(OC)c1	26.7	5.6	39.5	9.63	45.6	5.79	31.4	4.29	15.4	20.9	94.2	20.5	71		94.4	5.8	27.3	28.5	72.7	26.1
COc1ccc(-c2nn3ncccc3c2-c2ccnc(Nc3cccc(C(F)(F)F)c3)n2)cc1	3.94	1.95	3.32	2.64	1.56	0.17	3.03	0.38	6.51	2.9	5.62	1.05	5.57	1.98	5.91	6.76	12.3	2.11	1.6	3.02
